# HSP90 inh: HSP90 inhibitors, primary screen, cell lysate, luminescence; inhibition, % at 5.6 µM; AID 1789, 2009; Heat shock protein HSP 90 (rabbit reticulocyte lysate; luciferase refolding); Rabbit reticulocyte lysate, luciferase refolding luminescence, 3 h; 0.91% of 290,000 active;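 active = inhibition above the screen-wide mean plus 3 SD, computed separately per campaign, cut at about 16% in these data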;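 also: 0% = DMSO wells and 100% = 60 µM geldanamycin wells; inhibitors lower the luminescence because luciferase stays unfolded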
# TROY NFkB inh: inhibitors of TROY-driven NF-kB signaling, primary screen, Q293 LMP1-TROYcd cells, NF-kB luciferase, uHTS; Q293 LMP1-TROYcd NF-kB luciferase reporter, 4 h; inhibition, % at 10 µM; 0.98% of 360,000 active; AID 1347056, 2019;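 active = compounds whose plate-normalised and pattern-corrected inhibition of the luciferase reporter signal at the single screening dose is 50% or more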
# aDG glyco up: activators of alpha-DG glycosylation, primary screen, uHTS, Pro5-aDG cells, AlphaScreen; 0.22% of 360,000 active; alpha-DG glycosylation AlphaScreen (IIH6); 0% Pro5, 100% B10-LARGE cell signal; activation, % at 10 µM;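 active = activation of at least 8% versus controls, or a plate z-score of at least 8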;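 also: Pro5 are CHO cells carrying HIG-tagged alpha-DG that lacks glycosylation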
# LGR2 inh: inhibitors of bursicon-induced LGR2 CRE-luciferase signal, primary screen, cell-based, HEK293, CRE-luciferase reporter, bursicon stimulation | Drosophila bursicon receptor LGR2 (rickets) | bursicon-stimulated, 4 h | inhibition, % at 9.99 µM | 0.35% of 380,000 active | AID 720647, 2013;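 active = drop in luminescence signal, shown as inhibition above about 50% in the replicate tests, limit read from the data, passing the limit was not always enough; inconclusive = probably only some replicates passing the limit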;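 also: agonist challenge used bursicon conditioned medium at about half maximal strength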
# LMP1 NFkB inh: EBV LMP1-driven NF-kappaB luciferase reporter inhibitors, primary screen, cell-based, luminescence, single point | LMP1-induced NF-kappaB luciferase reporter cells | inhibition, % at 12.5 µM | 0.69% of 350,000 active | AID 504558, 2011; in the data active = inhibition above about 41%; inconclusive = no clear call, values can overlap the other calls;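 also: 0% = neutral control wells and 100% = reference inhibitor control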
# TWEAK-Fn14 inh: inhibitors of TWEAK-Fn14 signaling, primary screen, luciferase reporter cells, uHTS; TWEAK-stimulated Fn14 reporter cells, luciferase luminescence, 8 h; 2% of 360,000 active; inhibition, % at 10 µM; in the data active = inhibition above about 50%
# The depositor's hits bear a star; ? = inconclusive; . = no result given; ! = not confirmed by another sample. In the library only some 2.6% were active in any assay of this set; here they are far more common.
SMILES,HSP90 inh,TROY NFkB inh,aDG glyco up,LGR2 inh,LMP1 NFkB inh,TWEAK-Fn14 inh
O=C(N/N=C/c1cn(-c2cccs2)nc1-c1ccccc1)c1ccccc1O,6,62*,2,74*,11,91*
CCC(=O)Nc1ccc2c(c1)OC[C@@H](C)N(C(C)=O)C[C@@H](C)[C@@H](OC)CN(C)C2=O,.,.,.,7,.,.
CCN1[C@@H]2c3ccc(-c4ccccc4F)c(=O)n3C[C@@H]2[C@@H](CO)[C@@H]1C(=O)NC1CCCC1,.,.,.,-3,.,.
CN(C)S(=O)(=O)c1cccc(NC(=S)N/N=C/c2cc(Br)ccc2O)c1,2,22,1,18,49*,35
Nc1nc(=S)c2ncn(C3CCCCC3)c2[nH]1,.,64*,0,5,-3,-7
CCN(CC)Cc1cc(Nc2ccnc3cc(Cl)ccc23)ccc1O,-5,-15,1,-7,57*!,-61
CCOC(=O)c1sc(NC(=O)c2ccc(OC(C)=O)cc2)nc1C,6,-29,0,.,-17,-10
NC(=O)c1ccc2nc(NC(=O)c3ccc(N)cc3)sc2c1,4,-29,-1,-31,-20,-7
CC(=O)NC(c1ccc(Cl)cc1)c1ccc2cccnc2c1O (configuration not stated),.,26,0,.,63*,19
COC(=O)c1cccc(NC(=O)c2cc3ccccc3o2)c1,16,69*,0,.,-21,102*
O=C(COC(=O)c1ccco1)c1ccc(F)cc1,2,-45,0,-53,-4,1
O=c1c2[nH]c3cccc(Cl)c3c2ncn1CC1CCCO1 (configuration not stated),0,77*,0,-21,-16,87*
C[C@H](NC(=O)C[C@@H]1C=C[C@H](NC(=O)c2cccnc2)[C@@H](CO)O1)c1ccccc1,.,.,.,-2,.,.
O=S(=O)(N[C@H]1CC[C@@H](CCn2cc(-c3cccnc3)nn2)O[C@H]1CO)c1ccc(F)cc1,.,.,.,13,.,.
COc1ccc(N(C)C(=O)Nc2ccc3c(c2)nnn3C)cc1,3,-4,0,11,4,9
CCOc1ccc(N2CC(C(=O)Nc3ccc4c(c3)OCCO4)CC2=O)cc1 (configuration not stated),6,61*,0,10,7,78*
CC1(C)CC(=O)C=C(c2ccc(Oc3ccccc3)cc2)C1=O,.,-30,0,-19,-2,-10
Cc1nnc(SC(=O)N2c3ccccc3Sc3ccccc32)s1,8,49,0,.,?,90*
O=[N+]([O-])c1ccc(O)c(/C=N/Nc2ccccc2Cl)c1,-2,69*,0,33,-38,11
c1ccc(C2=NNC(=NC3CC3)SC2)cc1,13,-22,0,.,48*,63*
COC(=O)c1c[nH]c2c1-c1cc(C(=O)OCc3ccccc3)n(S(=O)(=O)c3ccc(C)cc3)c1C(=O)C2=O,.,57*,1,9,1,99*
COc1cccc(-c2nc(-c3ccccc3)no2)c1,-6,-24,0,.,-45,49
CNS(=O)(=O)c1cccc(C(=O)OCC(=O)NC(C)CCc2ccccc2)c1 (configuration not stated),-2,-18,0,2,42*,-2
CCOC(=O)C(CCCOc1ccc(C)cc1)C(=O)OCC,0,-11,0,-12,9,-4
COc1ccc2[nH]c3c(N4CCc5ccccc5C4)ncnc3c2c1,-5,69*,0,79*,18,92*
SMILES,HSP90 inh,TROY NFkB inh,aDG glyco up,LGR2 inh,LMP1 NFkB inh,TWEAK-Fn14 inh
Cc1cccn2c(=O)c3cc(C(=O)NCCc4ccccc4)c(=N)n(Cc4ccco4)c3nc12,-2,33,1,19,-6,101*
CCCC#Cc1ccc([C@@H]2[C@@H](CO)N3C(=O)CN(C(=O)c4ccc(F)cc4)C[C@H]23)cc1,.,.,.,-29,.,.
O=C(Nc1cccc(Cl)c1)N[C@H]1CC[C@@H](CCNC(=O)C2CCOCC2)O[C@@H]1CO,.,.,.,-9,.,.
c1ccc2sc(SCSc3nc4ccccc4s3)nc2c1,-1,-50,0,-21,-22,-90
O=C(C[C@@H]1CC[C@H]2[C@@H](COC[C@@H](O)CN2S(=O)(=O)c2cccc(Cl)c2)O1)N1CCOCC1,.,.,.,-9,.,.
COc1ccc(NC(=O)N(CCN2CCCC2)Cc2cc3cc(OC)c(OC)cc3[nH]c2=O)cc1,-2,3,0,11,44*,-2
Cc1ccc(/C=C/C(=O)Nc2ccc([N+](=O)[O-])cc2)o1,-1,10,0,-29,-19,3
O=C(O)c1ccc(N/N=C/c2cccc(F)c2)cc1,3,-26,0,-27,-14,59*
CCNc1nc(NC(C)CC)nc(Oc2ccc(=O)[nH]n2)n1 (configuration not stated),-6,-2,0,15,9,87*
CCN(CC)c1ccc(C(=O)OCC(=O)Nc2ccccc2-c2ccccc2)cc1,-1,39,1,7,16,72*
C[C@@H]1CCCCO[C@@H](CN(C)C)[C@@H](C)CN([C@@H](C)CO)C(=O)c2cc(NS(=O)(=O)c3ccc(Cl)cc3)ccc2O1,.,.,.,-4,.,.
COc1ccc(S(=O)(=O)N(C)C[C@H]2OCCCC[C@H](C)Oc3ccc(NC(=O)CCCN(C)C)cc3C(=O)N([C@@H](C)CO)C[C@@H]2C)cc1,.,.,.,3,.,.
COc1ccc(NC2=C(C(C)=O)C(c3ccc(OC)c(OC)c3)C(C(C)=O)C(C)(O)C2)cc1 (configuration not stated),2,38,0,.,5,54*
O=C(CN1CCOCC1)N1[C@H](CO)[C@@H]2c3ccccc3NC[C@@H]21,.,.,.,2,.,.
C[C@H](CO)N1C[C@H](C)[C@@H](CN(C)Cc2ccc(-c3ccccc3)cc2)Oc2c(NC(=O)C3CC3)cccc2C1=O,.,.,.,11,.,.
COc1ccc(-n2ncc(N(C)n3cccc3)c(Cl)c2=O)cc1,5,-6,0,-19,-8,4
COc1ccc(-c2csc3nc(-c4cccnc4)nc(Cl)c23)cc1OC,-1,36,1,-6,7,53*
CC(=O)Nc1ccc2nc(NC(=O)c3ccc([N+](=O)[O-])s3)sc2c1,-4,.,.,.,.,.
CO[C@@H]1CN(C)C(=O)c2ccc(NS(C)(=O)=O)cc2OC[C@H](C)N(C(=O)C2CCCC2)C[C@H]1C,.,.,.,2,.,.
COc1ccc(NC(=O)N(C)C[C@H]2Oc3ccc(NS(=O)(=O)c4ccc(F)cc4)cc3CC(=O)N([C@@H](C)CO)C[C@H]2C)cc1,.,.,.,15,.,.

# Screens: PubChem, several laboratories
